Results: article PMC8384837, “Expanding the binding specificity for RNA recognition by a PUF domain”

Legend:
Assay in all cases: yeast three-hybrid, YBZ-1, SC-Leu-His + 0.5 mM 3-AT, 4 days
Details in all cases: tags: N-Gal4 AD-HA kept; label: inside an RPR1-promoter hybrid RNA with tandem MS2 sites; ssRNA
PUM1 PUF domain R7-RRT = PUM1 PUF domain R7-RRT (Homo sapiens, UniProt Q14671 828-1176, S1079R;N1080R;E1083T)
How it was run: (§1)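 Matching RNA elements and Pumilio-1 PUF domain libraries, randomized at the three base-contacting residues of every repeat, were co-expressed from a centromeric plasmid in strain YBZ-1 (LexA–MS2 coat fusion, HIS3 reporter). The repeat regions were PCR-amplified and Illumina-sequenced from cells grown four days on SC-Leu (input) or SC-Leu-His + 0.5 mM 3-AT (selection). The interaction score is the log change in variant frequency from input to selection. It is computed in log2, with a pseudocount of 1 for absent variants.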

PUM1 PUF domain R8-RFS = PUM1 PUF domain R8-RFS (Homo sapiens, UniProt Q14671 828-1176, N1122R;Y1123F;Q1126S)
How it was run: as §1

PUM1 PUF domain R7-GPR = PUM1 PUF domain R7-GPR (Homo sapiens, UniProt Q14671 828-1176, S1079G;N1080P;E1083R)
How it was run: as §1

PUM1 PUF domain R7-QRR = PUM1 PUF domain R7-QRR (Homo sapiens, UniProt Q14671 828-1176, S1079Q;N1080R;E1083R)
How it was run: as §1

PUM1 PUF domain R1-AWR = PUM1 PUF domain R1-AWR (Homo sapiens, UniProt Q14671 828-1176, S863A;R864W;Q867R)
How it was run: as §1

PUM1 PUF domain R6-QYG = target: T1, PUM1 PUF domain R6-QYG (Homo sapiens, UniProt Q14671 828-1176, N1043Q;Q1047G)
T1 sequence: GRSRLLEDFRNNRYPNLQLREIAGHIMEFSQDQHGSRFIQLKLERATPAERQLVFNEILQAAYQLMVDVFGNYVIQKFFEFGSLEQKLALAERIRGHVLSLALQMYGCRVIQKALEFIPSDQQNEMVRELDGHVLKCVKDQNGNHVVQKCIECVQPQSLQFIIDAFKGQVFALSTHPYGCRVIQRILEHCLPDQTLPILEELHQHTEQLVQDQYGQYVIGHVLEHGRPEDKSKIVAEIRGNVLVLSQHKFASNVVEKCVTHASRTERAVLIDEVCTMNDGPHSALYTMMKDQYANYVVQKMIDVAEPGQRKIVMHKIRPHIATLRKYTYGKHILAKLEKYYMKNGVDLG
How it was run: as §1

PUM1 PUF domain R5-RSG = PUM1 PUF domain R5-RSG (Homo sapiens, UniProt Q14671 828-1176, C1007R;R1008S;Q1011G)
How it was run: as §1

PUM1 PUF domain R1-NFV = PUM1 PUF domain R1-NFV (Homo sapiens, UniProt Q14671 828-1176, S863N;R864F;Q867V)
How it was run: as §1

PUM1 PUF domain R3-IFL = PUM1 PUF domain R3-IFL (Homo sapiens, UniProt Q14671 828-1176, C935I;R936F;Q939L)
How it was run: as §1

PUM1 PUF domain R3-KSD = PUM1 PUF domain R3-KSD (Homo sapiens, UniProt Q14671 828-1176, C935K;R936S;Q939D)
How it was run: as §1

Sequence: GGCUAGAACUAGUGGAUCCCCCGGCGCCCGGCGGCUCGAGCCCGGGUAAGUUUAAAUAGUCUGCAUGCCGCCGGGCGCCAUGCCUGCAGGUCGACUCUAGAAAACAUG
- binding signal (PUM1 PUF domain R7-RRT): 4.83 log2 enrichment (interaction score)

Sequence: GGCUAGAACUAGUGGAUCCCCCGGCGCCCGGCGGCUCGAGCCCGGGUAAGCGUAAAUAGUCUGCAUGCCGCCGGGCGCCAUGCCUGCAGGUCGACUCUAGAAAACAUG
- binding signal (PUM1 PUF domain R8-RFS): 5.73 log2 enrichment (interaction score)

Sequence: GGCUAGAACUAGUGGAUCCCCCGGCGCCCGGCGGCUCGAGCCCGGGUAAGUCUAAAUAGUCUGCAUGCCGCCGGGCGCCAUGCCUGCAGGUCGACUCUAGAAAACAUG
- binding signal (PUM1 PUF domain R7-GPR): 3.96 log2 enrichment (interaction score)
- binding signal (PUM1 PUF domain R7-RRT): 4.42 log2 enrichment (interaction score)
- binding signal (PUM1 PUF domain R7-QRR): 3.77 log2 enrichment (interaction score)

Sequence: GGCUAGAACUAGUGGAUCCCCCGGCGCCCGGCGGCUCGAGCCCGGGUAAGUGUAAAUCGUCUGCAUGCCGCCGGGCGCCAUGCCUGCAGGUCGACUCUAGAAAACAUG
- binding signal (PUM1 PUF domain R1-AWR): 4.26 log2 enrichment (interaction score)

Sequence: GGCUAGAACUAGUGGAUCCCCCGGCGCCCGGCGGCUCGAGCCCGGGUAAGUGUAAAUAGUCUGCAUGCCGCCGGGCGCCAUGCCUGCAGGUCGACUCUAGAAAACAUG
- binding signal (PUM1 PUF domain R8-RFS): 6.27 log2 enrichment (interaction score)
- binding signal (PUM1 PUF domain R6-QYG): 3.17 log2 enrichment (interaction score)

Sequence: GGCUAGAACUAGUGGAUCCCCCGGCGCCCGGCGGCUCGAGCCCGGGUAAGUGUCAAUAGUCUGCAUGCCGCCGGGCGCCAUGCCUGCAGGUCGACUCUAGAAAACAUG
- binding signal (PUM1 PUF domain R5-RSG): 3.08 log2 enrichment (interaction score)

Sequence: GGCUAGAACUAGUGGAUCCCCCGGCGCCCGGCGGCUCGAGCCCGGGUAAGUGUUAAUAGUCUGCAUGCCGCCGGGCGCCAUGCCUGCAGGUCGACUCUAGAAAACAUG
- binding signal (PUM1 PUF domain R5-RSG): 2.84 log2 enrichment (interaction score)

Sequence: GGCUAGAACUAGUGGAUCCCCCGGCGCCCGGCGGCUCGAGCCCGGGUAAGUGUAAAUUGUCUGCAUGCCGCCGGGCGCCAUGCCUGCAGGUCGACUCUAGAAAACAUG
- binding signal (PUM1 PUF domain R1-NFV): 5.68 log2 enrichment (interaction score)
- binding signal (PUM1 PUF domain R1-AWR): 1.06 log2 enrichment (interaction score)

Sequence: GGCUAGAACUAGUGGAUCCCCCGGCGCCCGGCGGCUCGAGCCCGGGUAAGUGUAAUUAGUCUGCAUGCCGCCGGGCGCCAUGCCUGCAGGUCGACUCUAGAAAACAUG
- binding signal (PUM1 PUF domain R3-IFL): 3.79 log2 enrichment (interaction score)
- binding signal (PUM1 PUF domain R3-KSD): 2.88 log2 enrichment (interaction score)
